Test results from PubChem BioAssay AID571 (The Scripps Research Institute Molecular Screening Center, 2007).
About 640 (0.98%) of roughly 65,000 compounds were called active. This excerpt belongs to a sample that is enriched for actives. Unmarked numbers belong to inactive results.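 How the source made its calls: active means inhibition above a set limit, the mean inhibition across every tested compound plus 3 SD (cut at about 29% in these data); inactive means the rest.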

Target: 5-hydroxytryptamine receptor 1E (Homo sapiens) (UniProt P28566)
Assay: blockade of human serotonin 5HT1E receptor – cell-based, HTS, primary screen (AID 571);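 further: signal is the 460 over 535 nm emission ratio of beta-lactamase substrate; 0% = agonist plus DMSO wells and 100% = wells without agonist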
Conditions: CHO 5-HT1E Ga15 NFAT-bla reporter, FRET, antagonist; at 6 µM; stronger effect = higher value

5-hydroxytryptamine receptor 1E (Homo sapiens), sequence (P28566 whole entry, looked up): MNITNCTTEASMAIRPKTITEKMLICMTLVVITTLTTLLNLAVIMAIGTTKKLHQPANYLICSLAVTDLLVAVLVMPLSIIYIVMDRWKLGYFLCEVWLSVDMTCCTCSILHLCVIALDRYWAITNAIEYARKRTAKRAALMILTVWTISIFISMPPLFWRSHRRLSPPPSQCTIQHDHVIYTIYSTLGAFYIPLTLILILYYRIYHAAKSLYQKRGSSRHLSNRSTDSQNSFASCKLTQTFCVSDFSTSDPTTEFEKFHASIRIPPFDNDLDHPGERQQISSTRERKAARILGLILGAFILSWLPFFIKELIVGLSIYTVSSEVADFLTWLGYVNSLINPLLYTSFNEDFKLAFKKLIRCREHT

Structure (SMILES) | inhibition
COc1ccc(C(=O)NCCc2ccc(S(N)(=O)=O)cc2)cc1OC | 12.5%
COc1cc(NS(=O)(=O)c2ccccc2)ccc1-n1nc(C)cc1C | -6.22%
Cc1ccccc1-n1c(SCC(=O)NCc2cccs2)nnc1-c1ccncc1 | -6.81%
CCSc1ncnc2c(C#N)c3n(c12)CCCCC3 | 47.6% (active)
CC(C)C[C@H](NC(=O)NCCc1ccc(Cl)cc1)C(=O)O | 0.25%
O=C1CCCN1CCCNc1ncnc2c1[nH]c1ccccc12 | 4.24%
CC1CC(C)CN(CC(=O)Nc2ccc(S(N)(=O)=O)cc2)C1 (stereo not given) | -5.33%
CCOCCN(C=O)c1cccc(OC)c1 | -9.77%
COc1ccccc1N1CCN(Cc2nnnn2CCc2ccccc2)CC1 | -0.82%
CCSC(C)CC1C/C(=N/O)c2c(C)noc2C1 (stereo not given) | 21.4%
COC(=O)Cc1nc2ccccc2[nH]1 | -1.34%
COc1cccc(-c2nc(S(=O)(=O)c3ccccc3)c(N3CCOCC3)o2)c1 | 19.7%
COC(=O)c1ccccc1NC(=O)Cn1nc(C(F)(F)F)c2c1CCC2 | -3.25%
CCn1c2c(c3ccc(OC)cc31)CCCC2=O | 4.52%
COc1ccc(Nc2cc(C)nc(-n3nc(C)cc3C)n2)cc1 | 49% (active)
NC(=O)C1(N2CCCCC2)CCN(C(=O)c2ccc(C#Cc3ccccc3)o2)CC1 | 2.52%
Cc1ccc(Nc2cc(=O)n(C3CCCCC3)c(=O)[nH]2)cc1C | -5.13%
CCC(=O)N(Cc1cc2cc(OC)ccc2[nH]c1=O)c1ccccc1C | 15.6%
CCCCOC(=O)c1ccc(N2C(=O)CC(N3CCN(C/C=C/c4ccccc4)CC3)C2=O)cc1 (stereo not given) | -8.79%
CCOc1cc(CN2CCN(C(=O)CC(C)C)CC2)ccc1OC | -2.34%
CC1CCCC(C)N1CCCNC(=O)c1cc2c(=O)n(C)c3ccccc3c2n1C (stereo not given) | -8.37%
O=S(N1CCCCCC1)C12CC3CC(CC(C3)C1)C2 (stereo not given) | -12.6%
O=C(Nn1cc(C(=O)N2CCN(c3ccccc3F)CC2)c2ccccc2c1=O)c1cnccn1 | 3.04%
COc1cc(OC)c(C(=O)Nc2ccc(N(C)C)cc2)cc1OC | -7.5%
O=C(CCSCCc1ccccn1)Nc1nccs1 | -8.42%

Structure (SMILES) | inhibition
COc1ccccc1-n1nnnc1S(=O)(=O)Cc1ccc(Cl)cc1 | 29.9% (active)
COc1ccccc1N1CCN(C(=O)CN(Cc2ccc(Cl)cc2)S(C)(=O)=O)CC1 | -2.25%
N#Cc1nc(-c2ccc(OCc3ccccc3)cc2)oc1NCCCN1CCOCC1 | 0.01%
CC(=O)NC(C)(C)C1CC=C(C)/C(=N\O)C1 (stereo not given) | 6.93%
CCC(C)NC(=O)N[C@@H](CCSC)C(=O)O (stereo not given in full) | -2.48%
CC(C)(C)C(=O)CCN1C(=O)C2(OCCO2)c2ccccc21 | -0.27%
CSc1sc(C)cc1C1C(C#N)=C(N)N(c2cccnc2)C2=C1C(=O)CCC2 (stereo not given) | 24.6%
COc1ccc2c(c1OC)C(=O)N(c1ncn[nH]1)C2 | -0.04%
CC12C(=O)N(n3cnnc3)C(=O)C1C1C=CC2C1 (stereo not given) | 8.42%
Fc1ccc2nc(N3CCCCC3)sc2c1 | 1.55%
Cn1c(C(=O)NCCCN2CCN(c3cccc(Cl)c3)CC2)cc2c(=O)n(C)c3ccccc3c21 | 28.9% (active)
COc1ccc2[nH]c3c(=O)n(Cc4ccco4)cnc3c2c1 | 9.2%
Fc1ccc2[nH]c3c(N4CCSCC4)ncnc3c2c1 | 54.9% (active)
c1ccc(-c2cn3cccnc3n2)cc1 | -0.19%
COC(=O)c1ccc(CSc2nc3ccccc3c(=O)n2-c2cccc(OC)c2)o1 | 39.7% (active)
CCn1c(Cc2ccccc2)nnc1SCC(=O)Nc1ccccc1 | -6.68%
O=C(c1ccco1)N1CCN(CC(=O)N(C2CCCCC2)C2CCS(=O)(=O)C2)CC1 (stereo not given) | 16.6%
Cc1ccc(-c2noc(CSc3nnnn3-c3ccccc3)n2)cc1 | 4.04%
COc1ccc(NC(=O)c2c(SC)nsc2SC)cc1 | 3.42%
CCOC(=O)c1sc(NC(=O)CSc2ncccn2)c(C#N)c1C | -1.65%
COc1cccc(C(=O)Nc2c3c(nn2-c2cccc(C)c2C)CS(=O)(=O)C3)c1OC | 29.9% (active)
COc1ccc(OC)c(N=Cc2c(O)[nH]c3ccccc23)c1 | 39.8% (active)
Cn1nc(-c2ccc(N3CCOCC3)c(NC(=O)c3ccccc3)c2)c2ccccc2c1=O | 29.7% (active)
Cn1cnc2c1c(=O)n(Cc1c(Cl)cccc1Cl)c(=O)n2C | 5.12%
FC(F)Oc1ccccc1C1CC(c2ccc(Br)s2)Nc2ncnn21 (stereo not given) | 12%

Structure (SMILES) | inhibition
COC(=O)C1(S(=O)(=O)C2(C(=O)OC)CCCC2)CCCC1 | -13%
COc1ccc(N(CC(=O)NC2CCCCCCC2)S(=O)(=O)c2c(C)nn(C)c2C)cc1 | -13.7%
O=C(CSc1nnc(-c2c[nH]c3ccccc23)n1-c1ccc(F)cc1)NCc1ccco1 | 6.88%
CCOc1ccc(N2C(=O)CC(N(O)c3ccccc3)C2=O)cc1 (stereo not given) | -13.5%
C/C(=C\C(=O)c1cccnc1)Nc1ccc(C)c(C)c1 | -0.61%
COC(=O)CNS(=O)(=O)c1ccc(Cc2ccc(S(=O)(=O)NCC(=O)OC)cc2)cc1 | 3.6%
O=C(CNC(=O)c1ccc(Cl)cc1Cl)NCC(=O)Nc1ccccc1N1CCOCC1 | 5.85%
CCCCOc1ccc(C(C)(O)CCN2CCOCC2)cc1 (stereo not given) | 2.45%
COC(=O)c1ccc(NC(=O)CSc2nnc(-c3ccncc3)n2C)cc1 | -4.91%
CC(=O)NCCc1ccc(S(=O)(=O)N(C)C2CCS(=O)(=O)C2)cc1 (stereo not given) | -8.57%
CCc1nc(Nc2ccc3nccnc3c2)c2oc3ccccc3c2n1 | 51.6% (active)
Cc1ccc(-c2c3c(=O)n(C)c(=O)n(C)c3cn2-c2ccccc2O)cc1 | 4.09%
CCOC(=O)c1c(C)oc2ccc(OCC(=O)N(CC)CC)cc12 | -6.18%
COc1cc2c(cc1OC)C(c1ccc(C)o1)CC(=O)N2 (stereo not given) | 11.3%
COc1ccc(Br)cc1S(=O)(=O)N1CCN=C1C | -3.84%
Nc1ccc(SCCN2C(=O)c3ccccc3C2=O)cc1 | -1.04%
CCSc1nc(C)nc2c1oc1ccccc12 | 10.3%
COC(=O)c1c(NC(=O)CSc2nc3c(c(=O)n(C)c(=O)n3C)n2C(C)C)sc(C)c1C | -1.61%
CCn1c(=O)cc(OCC(=O)NCCCN2CCN(c3cccc(Cl)c3)CC2)c2ccccc21 | -1.38%
CCc1nnc(NC(=O)c2nc3nccc(C)n3n2)s1 | -0.48%
CCOc1ccccc1NC(=O)C1CCC(CNc2c(N3CCOCC3)c(=O)c2=O)CC1 (stereo not given) | -7.97%
O=C(Nc1ccccc1N1CCCCC1)c1cccc(F)c1 | -0.39%
CN(C)c1nc(N)nc(CSc2nnnn2-c2cccc3ccccc23)n1 | 30.2% (active)
Cc1nc2cc(-c3ccc(F)cc3)nn2c(N2CCOCC2)c1C | -1.31%
CCc1nc(N2CCN(c3nc(C)cc(C)n3)CC2)c2oc3ccccc3c2n1 | 4.92%
